The record followed here is PubChem BioAssay.

Experiment [1] is described as follows: glutamate transport activators, MN-1 cells, MN-1 cell line (AID 1612).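 Note: tested at 1 µM final; 0% = mean of DMSO vehicle wells on each plate; positive means more glutamate uptake than control and negative means less.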 The note with it: MN-1 motor neuron cells, stronger effect = higher value.
Experiment [2] can be described thus: 75Q-TubH aggregate inhibition, S. cerevisiae, yeast (AID 1616). The note with it: S. cerevisiae 75Q-TubH polyglutamine aggregation suppression; stronger effect = higher value.
A short description of experiment [3]: compounds altering viability of human ES cells (AID 493140; call rule not given here;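 note: cells exposed to compounds for four days before counting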). The note with it: human embryonic stem cell survival screen; stronger effect = higher value.
The nature of experiment [4]: modulation of C. elegans fzo-1 (AID 1259413; call rule not given here;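 note: fzo-1 mutant C. elegans worms in liquid wells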). Conditions: C. elegans fzo-1 modulator screen, mean read-out; stronger effect = higher value.
Experiment [5] in a line: viability loss in pontine glioma line – cell-based, JHH-DIPG-1, MIPE4.0, CellTiter-Glo, qHTS, dose response (AID 1347062; cut-off not given, nearly all actives have AC50 up to about 27 µM). The note with it: JHH-DIPG-1 viability, CellTiter-Glo ATP luminescence. In general terms: In ATP-based viability assays light output follows the ATP content of the culture.
The nature of experiment [6]: growth inhibition of DIPG cells – cell-based, MIPE4.0 library, CellTiter-Glo luminescence, qHTS (AID 1347066; cut-off not given, nearly all actives have AC50 up to about 30 µM;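 note: cells exposed to compound for 48 hours before readout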). Conditions: SU-DIPG-VI viability, CellTiter-Glo ATP luminescence.
The test system of experiment [7] is F380Y. Kind of experiment: BK channel mutant inhibitors and activators – cell-based, U2OS BacMam, thallium flux, beta subunits, selectivity assay, profiling panel (AID 1259406).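 Note: initial slope of Thallos dye fluorescence rise after thallium is added; log ratio against the mean of 0.3% DMSO vehicle wells on the same plate.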 Conditions: U2OS BacMam BK variants, at 30 µM.
Experiment [8] has as its system F380Y/beta1. The description is as above. Conditions: U2OS BacMam BK variants, at 30 µM.
Experiment [9] concerns F380Y/beta2Delta. The experiment is described as above. Conditions: U2OS BacMam BK variants, at 30 µM.
Experiment [10] deals with F380Y/beta4. Described as above. The note with it: U2OS BacMam BK variants, at 30 µM.
Experiment [11] deals with Calcium-activated potassium channel subunit alpha-1 (Homo sapiens) + Leucine-rich repeat-containing protein 26 (Homo sapiens) (UniProt Q12791+Q2I0M4). Described as above. The note with it: U2OS BacMam BK variants, F380Y/Slo1WT/gamma1, at 30 µM.
Sequence of Calcium-activated potassium channel subunit alpha-1 (Homo sapiens) + Leucine-rich repeat-containing protein 26 (Homo sapiens) (Q2I0M4 whole entry, looked up, one chain of several): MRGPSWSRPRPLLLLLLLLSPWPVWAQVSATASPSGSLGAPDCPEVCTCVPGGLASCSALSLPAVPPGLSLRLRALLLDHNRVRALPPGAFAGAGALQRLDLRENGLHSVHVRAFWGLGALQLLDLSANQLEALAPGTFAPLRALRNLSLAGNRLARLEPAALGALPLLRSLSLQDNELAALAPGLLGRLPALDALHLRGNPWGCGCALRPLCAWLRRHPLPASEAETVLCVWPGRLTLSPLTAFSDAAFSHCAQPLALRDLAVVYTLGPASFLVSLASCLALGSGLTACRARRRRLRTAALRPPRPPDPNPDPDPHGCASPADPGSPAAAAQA
The subject of experiment [12] is R275C. The experiment is described as above. Conditions: U2OS BacMam BK variants, at 30 µM.
The test system of experiment [13] is R275C/beta1. The description is as above. The note with it: U2OS BacMam BK variants, at 30 µM.
For experiment [14], the system named is R275C/beta2Delta. Described as above. Conditions: U2OS BacMam BK variants, at 30 µM.
Experiment [15] has as its system R275C/beta4. The experiment is described as above. Conditions: U2OS BacMam BK variants, at 30 µM.
Experiment [16] deals with R275C/Slo1WT/beta2. Described as above. The note with it: U2OS BacMam BK variants, at 30 µM.
Experiment [17] is described as follows: growth inhibition, single agent or in combination, cell-based, chromothripsis tumors, cisplatin or BGB combos (AID 1671449; in the data active = inhibition above about 80%;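 note: cells exposed for 96 hours; 0% = vehicle DMSO and 100% = killing by high DMSO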). The note with it: LFS_MB_P medulloblastoma cells.
Experiment [18] in a line: growth inhibition, single agent and combos, cell-based, chromothripsis tumors, cisplatin or BGB combos (AID 1671450; in the data active = inhibition above about 80%;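 note: cells exposed to compound for four days; 0% = vehicle DMSO and 100% = cell killing by high DMSO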). The note with it: HDN33 neuroblastoma cells, stronger effect = higher value.
A short description of experiment [19]: growth inhibition, single agents and combos, HTB85, cell-based, BGB or cisplatin IC20 combos, synergistic combos for chromothripsis tumors (AID 1671453; in the data active = inhibition above about 80%;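 note: cells exposed for 96 hours before readout; 0% = vehicle DMSO and 100% = high DMSO killing control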). Conditions: HTB85 osteosarcoma cells, drug combinations, stronger effect = higher value.
Experiment [20] in a line: viability loss with induced miR-34 in A549 – imaging, A549 dox-inducible miR-34, nuclei and caspase counts, primary screen (AID 1347080;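 active = compounds whose cell count with miR-34 switched on is under 0.7 times the count with it off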). The note with it: A549 miR-34 inducible, Hoechst nuclei count, 48 h.

Each structure is given as a SMILES string. “And” between values parts separate entries of the source, which are not always exact repeats. Equal values may be shown once. Records with an inconclusive call do not appear. The source made the active and inactive calls.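 Rule for the calls, unless noted: active = thallium flux through the channel raised or lowered by more than 3 SD from vehicle-only wells, actives on both sides; inactive = the rest.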

Take `Clc1cccc(Cl)c1NC1=NCCN1`: the glutamate uptake change in experiment [1] worked out at 13.8%. In experiment [2], this molecule displayed an aggregation suppression score of 1.85. Also, the survival in [3] was 20.8 (inactive). Besides, the mean signal in experiment [4] is 231 (inactive). The call in experiment [5] and in experiment [6] was inactive. The log fold change Tl+ flux in experiment [7] was 0.0065 (inactive); in experiment [8], 0.0554 (inactive); in [9], 0.0431 (inactive); in [10], -0.00138 (inactive); in [11], 0.0127 (inactive); in experiment [12], -0.0635 (inactive). In addition, the log fold change Tl+ flux in [13] is 0.000941 (inactive); in [14], -0.00732 (inactive); in [15], 0.0373 (inactive); in [16] it was 0.0101 (inactive).

Turning to `CCN(CC)CCCC(C)Nc1c2ccc(Cl)cc2nc2ccc(OC)cc12` (stereo unspecified), the glutamate uptake change in experiment [1] worked out at 2.03%. In addition, in [2], the aggregation suppression score was 1.04. For the same molecule, the inhibition in experiment [17] (at 0.5 µM, stronger effect = higher value) is -9.53% (inactive); in experiment [17] (measured here: combination with BGB IC20, at 0.005 µM) it was 13.9%; in experiment [17] (measured here: combination with BGB IC40, at 0.005 µM), 18.9%; in [17] (measured here: combination with BGB IC40, at 0.05 µM) it was 6.94%; in experiment [17] (measured here: combination with cisplatin, at 0.5 µM, stronger effect = higher value), -29.9%; in experiment [17] (measured here: combination with cisplatin, at 5 µM, stronger effect = higher value), 113%. Besides, the inhibition was 99.8% in [18] (BGB combo, at 5 µM); -12.9% (inactive) in experiment [18] (at 0.5 µM); 99.8% in experiment [18] (cisplatin combo, at 5 µM); -9.01% in [18] (measured here: with BGB IC20 combination, at 0.5 µM); -29.7% in experiment [18] (measured here: with cisplatin IC20 combination, at 0.5 µM); 99.8% in [18] (single agent, at 5 µM). In addition, the inhibition is -23.3% (inactive) in experiment [19] (at 0.5 µM); -27.3% in [19] (measured here: with BGB IC20, at 0.5 µM); 99.8% in experiment [19] (measured here: with BGB IC20, at 5 µM); -38% in experiment [19] (measured here: with cisplatin IC20, at 0.5 µM); 99.9% in experiment [19] (measured here: with cisplatin IC20, at 5 µM); 99.9% in experiment [19] (single agent, at 5 µM).

On to `CN1C(C(=O)Nc2ccccn2)=C(O)c2ccccc2S1(=O)=O`, for which the glutamate uptake change in experiment [1] was -13.7%. The molecule also came in with an aggregation suppression score in experiment [2] of 0.134. The survival in experiment [3] is 20 (inactive). Moreover, in [4], the mean signal was 261 (inactive). Besides, the molecule was called inactive in experiment [5] and in experiment [6]. Moreover, the log fold change Tl+ flux in [7] was 0.0868 (inactive); in experiment [8], 0.0287 (inactive); in experiment [9], 0.0109 (inactive); in experiment [10], -0.0159 (inactive); in [11], 0.00877 (inactive); in experiment [12] it was 0.0414 (inactive). Further, the log fold change Tl+ flux in experiment [13] is 0.0251 (inactive); in [14], -0.00889 (inactive); in experiment [15], 0.00622 (inactive); in experiment [16], -0.000416 (inactive).

On to `Oc1ccc(/C=C/c2cc(O)cc(O)c2)cc1`, for which the survival in [3] is 13.8 (inactive). The mean signal in experiment [4] was 256 (inactive). The outcome in [5] and in experiment [6] was inactive. Also, the log fold change Tl+ flux in [7] was 0.101 (inactive); in experiment [8], 0.199 (active); in experiment [9] it was 0.155 (active); in [10], 0.154 (active); in experiment [11], 0.0893 (inactive); in experiment [12], 0.00518 (inactive). Also, the log fold change Tl+ flux in experiment [13] was 0.139 (active); in experiment [14], 0.139 (active); in experiment [15], 0.092 (active); in [16] it was 0.0308 (inactive).

`O=C1CCC(N2C(=O)c3ccccc3C2=O)C(=O)N1` (stereo unspecified): in experiment [1], the glutamate uptake change is -12.1%. In [2], the aggregation suppression score was 1.48. Also, the survival in experiment [3] is 19.2 (inactive). Also, in [4], the mean signal was 238 (inactive). For the same molecule, the molecule was classed as inactive in experiment [6]. Besides, the log fold change Tl+ flux is -0.00432 (inactive) in [7]; -0.0788 (inactive) in experiment [8]; -0.0091 (inactive) in [9]; 0.0329 (inactive) in experiment [10]; -0.00962 (inactive) in experiment [11]; 0.0291 (inactive) in [12]. Besides, the log fold change Tl+ flux in experiment [13] was -0.0697 (inactive); in experiment [14], 0.0347 (inactive); in experiment [15], -0.108 (inactive); in [16], -0.0685 (inactive).

For the molecule `Cc1noc(NS(=O)(=O)c2ccc(N)cc2)c1C`, the glutamate uptake change in experiment [1] is -4.32%. Moreover, the aggregation suppression score in experiment [2] came out at 1.13. Besides, the survival in experiment [3] is 8.25 (inactive). Moreover, the mean signal in experiment [4] is 256 (inactive). Further, the result in experiment [5] and in experiment [6] was inactive. Besides, the log fold change Tl+ flux in [7] was 0.00425 (inactive); in [8], -0.0556 (inactive); in experiment [9], 0.028 (inactive); in experiment [10] it was -0.0245 (inactive); in experiment [11] it was 0.0135 (inactive); in experiment [12] it was -0.023 (inactive). The log fold change Tl+ flux in experiment [13] was -0.0138 (inactive); in [14], 0.00261 (inactive); in experiment [15], -0.0229 (inactive); in [16], -0.0743 (inactive).

In the case of `N=C(N)c1ccc(OCCCCCOc2ccc(C(=N)N)cc2)cc1`, the glutamate uptake change in [1] was 6.93%. In [2], this molecule registered an aggregation suppression score of 0.265. For the same molecule, in [3], the survival was 0.583 (inactive). The outcome in experiment [5] and in experiment [6] was inactive. In addition, the fold change in experiment [20] (stronger effect = lower value, cell number ratio, induced over uninduced) was 0.873 (inactive) and 0.95 (inactive) and 1.08 (inactive); in [20] (measured here: relative caspase fold change +Dox/-Dox), 1.42 and 0.678 and 1.37. The cell count was 4130 and 4260 and 6460 in experiment [20] (measured here: total cells with miR-34 induction, stronger effect = lower value); 4730 and 4480 and 6000 in experiment [20] (measured here: total cells without miR-34 induction).

Consider `NC12CC3CC(CC(C3)C1)C2`, for which, in [1], the glutamate uptake change was -5.28%. In experiment [2], this molecule registered an aggregation suppression score of 1.59. Besides, the survival in experiment [3] is 4.42 (inactive). Besides, in experiment [4], the mean signal is 230 (inactive). The molecule was called inactive in experiment [6]. Further, the log fold change Tl+ flux is -0.0507 (inactive) in experiment [7]; 0.00169 (inactive) in experiment [8]; 0.0403 (inactive) in experiment [9]; 0.0492 (inactive) in experiment [10]; 0.0152 (inactive) in experiment [11]; -0.00425 (inactive) in experiment [12]. Moreover, the log fold change Tl+ flux in experiment [13] was 0.0102 (inactive); in [14] it was 0.045 (inactive); in [15], -0.0136 (inactive); in [16], 0.0148 (inactive).

Broadly, the inhibition is the relative decrease from the control value, in per cent.
